# From the supplement of paper PMC8047044
# Structures can show the parent of a compound that is named as a salt.
# Tested on: Neuro-2a
# Assay: neurite formation score, plate-normalized to DMSO control mean 5.04 (score (0-8 scale)); higher = more or longer neurites
# Conditions: 0.1 µM
# Procedure: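 Neuro-2a mouse neuroblastoma cells in PLL-coated 96-well plates were pre-treated for 1 h in DMEM(+) with each kinase inhibitor at 0.1 µM, then switched to serum-free DMEM(-) with inhibitor to induce neurite outgrowth and fixed about 2-3 h later. Three blinded observers scored neurite formation from 0 (no neurites) to 8 (long neurites on almost all cells).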
row,SMILES,neurite formation score
1,CCCCCCCCc1ccc(CCC(N)(CO)CO)cc1 [Fingolimod (FTY720)],4.25
2,CC(C)Oc1ccc(-c2cnc3c(-c4ccnc5ccccc45)cnn3c2)cc1,4.08
3,Cc1nc(-c2cn3c(n2)-c2ccc(-c4cnn(C(C)(C)C(N)=O)c4)cc2OCC3)n(C(C)C)n1,4.92
4,CCn1cc(-c2ccnc3[nH]c(-c4cccc(CN(C)C)c4)cc23)c(-c2ccc(NC(=O)N(C)C)cc2)n1,5.25
5,CC(C)(C#N)c1ccc(N2C(=O)OCc3cnc4ccc(-c5cnc6ccccc6c5)cc4c32)cc1,4.25
6,CCOC(=O)c1cnc2ccc(-c3cncc(NS(=O)(=O)c4ccccc4)c3)cn12,0.0843
7,Oc1ccc2ccccc2c1SSc1c(O)ccc2ccccc12,5.42
8,Cn1cnc(-c2cc3nccc(Oc4ccc(NC(=S)NC(=O)Cc5ccccc5)cc4F)c3s2)c1,4.92
9,O=C(Nc1ccc(OC(F)(F)F)cc1)c1sccc1NCc1ccnc2ccccc12,3.38
10,COc1cc(Nc2ncc(F)c(Nc3ccc4c(n3)N(COP(=O)(O)O)C(=O)C(C)(C)O4)n2)cc(OC)c1OC [Fostamatinib (R788)],3.76
11,O=C(c1ccc(Nc2nccc(-c3cc4ccccc4s3)n2)cc1)N1CCC(N2CCCC2)CC1 [IKK-16 (IKK Inhibitor VII)],3.75
12,CN1CC[C@H](c2c(O)cc(O)c3c(=O)cc(-c4ccccc4Cl)oc23)[C@H](O)C1 [Flavopiridol hydrochloride],3.76
13,CCc1cnn2c(NCc3ccc[n+]([O-])c3)cc(N3CCCC[C@H]3CCO)nc12,3.42
14,CCC(=O)Nc1cccc(Oc2nc(Nc3ccc(N4CCN(C)CC4)cc3OC)ncc2Cl)c1,4.25
15,O=c1c(O)c(-c2ccc(O)c(O)c2)oc2cc(O)cc(O)c12 [Quercetin],5.08
16,C[C@@H](Oc1ccc2[nH]nc(/C=C/c3cnn(CCO)c3)c2c1)c1c(Cl)cncc1Cl,4.92
17,CC(C)(C)n1nc(Cc2cccc3ccccc23)c2c(N)ncnc21,4.58
18,CN(C)C(=O)c1cc2cnc(Nc3ccc(N4CCNCC4)cn3)nc2n1C1CCCC1,4.58
19,CN1C/C=C/CCOc2cccc(c2)-c2ccnc(n2)Nc2cccc(c2)C1,4.42
20,CNC(=O)c1cc(Oc2ccc(NC(=O)Nc3ccc(Cl)c(C(F)(F)F)c3)c(F)c2)ccn1 [Regorafenib monohydrate],5.25
21,CCCCCCCCCCCCCCCc1cccc(O)c1C(=O)O [Anacardic acid],4.92
22,c1cc(-c2cnn3cc(-c4ccc(N5CCNCC5)cc4)cnc23)c2cccnc2c1,4.75
23,CC(C)(C)Cn1c(N)nc2ccc(-c3[nH]c(C(C)(C)C)nc3-c3ccc(F)cc3)nc21,5.54
24,N#CCNC(=O)c1ccc(-c2ccnc(Nc3ccc(N4CCOCC4)cc3)n2)cc1,4.92
25,Cc1nc(NC(=O)N2CCC[C@H]2C(N)=O)sc1-c1csc(C(C)(C)C)n1,5.21
26,"CO[C@H]1C[C@@H]2CC[C@@H](C)[C@@](O)(O2)C(=O)C(=O)N2CCCC[C@H]2C(=O)O[C@H]([C@H](C)C[C@@H]2CC[C@@H](OP(C)(C)=O)[C@H](OC)C2)CC(=O)[C@H](C)/C=C(\C)[C@@H](O)[C@@H](OC)C(=O)[C@H](C)C[C@H](C)/C=C/C=C/C=C/1C [Ridaforolimus (Deforolimus, MK-8669)]",1.42
27,O=C(Cc1ccc(-c2ccc(OCCN3CCOCC3)cc2)cn1)NCc1ccccc1,-0.243
